# PubChem BioAssay (NCI)
# This is part of a sample that, as a whole, favours compounds with a hit. Of some 83,000 tested, about 20% had one in any assay.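 Assay: single dose, 48 h. Readout: percent growth (0 = no net growth; negative = cell death). Active: <10.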 Values without a mark were called inactive. The source made the active and inactive calls.
# System: 786-0 renal
# Assay: NCI-60 one-dose screen, 48 h (100 = growth as untreated, 0 = no growth, -100 = all killed)
# Settings: 10 µM
row,Compound,growth
1,NS(=O)(=O)Oc1ccc(-c2ccc3sccc3c2)cc1,106%
2,C=C(C)[C@@H]1CC[C@]2(COCCC#N)CC[C@]3(C)[C@H](CC[C@@H]4[C@@]5(C)Cc6c([nH]c7ccccc67)C(C)(C)[C@@H]5CC[C@]43C)[C@@H]12,101%
3,O=S(=O)(Oc1ccc(-c2ccc3sccc3c2)cc1)c1ccc(F)cc1,96.3%
4,Cc1nn(-c2ccccc2)c2nc(Cl)c(C=O)c(-c3ccccc3)c12,94.5%
5,Cc1ccc(S(=O)(=O)N/N=C2\CCCc3ccccc32)cc1,116%
6,COc1ccc(-c2cc(-c3ccc(OC)c(OC)c3)nc(SCCCC(=O)NO)n2)cc1,-20.8% (active)
7,CC(C)C[C@H](NC(=O)Cn1cccc(CNC(=O)c2ccccc2)c1=O)B(O)O,29.5%
8,CC[C@@H](C(=O)[C@@H](C)[C@@H](O)[C@H](C)[C@@H]1O[C@@H]([C@@H](CC)C(=O)O)CC[C@@H]1C)C1O[C@]2(C=CC(=O)[C@]3(CC[C@@](C)([C@H]4CC[C@](O)(CC)[C@H](C)O4)O3)O2)[C@H](C)C[C@@H]1C (stereo not given in full),24.7%
9,CCOC(=O)/C(=C(\C)N)C1CC(=O)NC1=O (stereo not given),101%
10,COc1cc(-c2nn(-c3cccc(NC(=O)CCNc4ccc(N5CCOCC5)cc4)c3)cc2-c2ccncc2)ccc1Cl,19.1%
11,CC(=O)N[C@H](C(=O)N[C@@H](CCCNC(=N)N)C(=O)N[C@@H](CCCCN)C(=O)N[C@@H](CCCNC(=N)N)C(=O)N[C@]1(C)CCCCCC/C=C\CCC[C@@](C)(C(=O)N[C@@H](CCCNC(=N)N)C(=O)N[C@@H](CCC(=O)O)C(=O)N[C@@H](CC(C)C)C(=O)N[C@H](C(=O)N[C@@H](CCC(=O)O)C(N)=O)C(C)C)NC(=O)[C@H](CCC(N)=O)NC(=O)[C@H](CC(C)C)NC(=O)[C@H](CC(C)C)NC(=O)[C@H](CCCNC(=N)N)NC(=O)[C@H](CCCNC(=N)N)NC(=O)[C@H](CC(C)C)NC1=O)C(C)C,-51.4% (active)
12,O=C1c2ccccc2C(=O)c2c1ccc1c(=O)n(-c3ccccc3C(F)(F)F)nnc21,60.5%
13,Cc1c(Cl)cccc1NC(=O)CCCl,103%
14,COc1cc(-c2csc(NC(=O)Nc3cc(C(F)(F)F)cc(C(F)(F)F)c3)n2)cc(OC)c1OC,13.4%
15,Nc1ccn(Cc2nnc(CCC(=O)c3nc4ccccc4[nH]3)o2)c(=O)n1,97.2%
16,O=C1C=C(Nc2cccc(Br)c2)c2ccccc2C1=O,60.2%
17,COc1cccc(N=Nc2cccc(OC)c2)c1,91.3%
18,C=CCN(CC=C)C(=O)[C@H](CC)[C@@H]1CC[C@@H](C)[C@@H]([C@H](C)[C@@H](O)[C@@H](C)C(=O)[C@H](CC)C2O[C@]3(C=C[C@@H](O)[C@]4(CC[C@@](C)([C@H]5CC[C@](O)(CC)[C@H](C)O5)O4)O3)[C@H](C)C[C@@H]2C)O1 (stereo not given in full),20%
19,O=C1/C=C/[C@@H](O)[C@@H]2C[C@@H](O)C[C@H]2/C=C/CCC[C@@H](C(F)(F)F)O1,92.6%
20,CC[C@@H](C(=O)[C@@H](C)[C@@H](O)[C@H](C)[C@@H]1O[C@@H]([C@@H](CC)C(=O)N(CC)CC)CC[C@@H]1C)C1O[C@]2(C=CC(=O)[C@]3(CC[C@@](C)([C@H]4CC[C@](O)(CC)[C@H](C)O4)O3)O2)[C@H](C)C[C@@H]1C (stereo not given in full),34.6%
21,O=S(=O)(O)c1ccc(Cl)cc1,111%
22,CCN(CC)CCOc1cccc2c1C(=O)c1ccccc1C2=O,93.1%
23,CC[C@@H]1NC(=O)[C@H]([C@H](O)[C@H](C)C/C=C/c2ccc(CN3C(=O)CCCC3=O)cc2)N(C)C(=O)[C@H](C(C)C)N(C)C(=O)[C@H](CC(C)C)N(C)C(=O)[C@H](CC(C)C)N(C)C(=O)[C@@H](C)NC(=O)[C@H](C)NC(=O)[C@H](CC(C)C)N(C)C(=O)[C@H](C(C)C)NC(=O)[C@H](CC(C)C)N(C)C(=O)CN(C)C1=O,67.1%
24,O=C(Nc1ccc(NS(=O)(=O)c2ccc(F)cc2)cc1)C12CC3CC(CC(C3)C1)C2,103%
25,C/C(=N\O)c1ccc(NC(=O)CSc2nnc(-c3ccccc3)n2-c2ccccc2)cc1,80.5%
